About 83,000 compounds went through this panel and 20% of them were active in at least one assay; those are over-represented in the sample as a whole.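 Assay: single dose, 48 h. Readout: percent growth (0 = no net growth; negative = cell death). Active: <10.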 Calls of active or inactive are those of the source.
What follows are molecules tested on MDA-MB-468 breast (assay: NCI-60 one-dose screen, 48 h (100 = growth as untreated, 0 = no growth, -100 = all killed)). Settings: 10 µM unless noted.
With `CCCCc1ccc2nc(NC(=O)OC)[nH]c2c1` the growth was 22.3% (inactive). For `Cc1cc2cc3ccc(N(C)C)cc3nc2cc1N`, the growth was -56.8% (active). In the case of `CCCCCOc1ccc(/C=N/Nc2cc(C)nc3ccc(Br)cc23)cc1`, the growth is reported as -15.1% (active). With `N#Cc1c(-c2ccccc2)nc(SCc2nnc(-c3ccc(Cl)cc3)o2)[nH]c1=O` the growth was 103% (inactive). For `CN(C)CCCC1(c2ccc(F)cc2)OCc2cc(-c3ccc4cc[nH]c4c3)ccc21` (stereo not given), the growth was -27.1% (active). In the case of `COc1ccc(-c2cc3c(OC)c(OC)c(OC)cc3oc2=O)cc1`, the growth is reported as 23.6% (inactive). `C=C1CC[C@H]2[C@@](C)(CCC3OC(c4ccc(OCc5cn(C6CC(OC(C)=O)C(OC(C)=O)C(COC(C)=O)O6)nn5)cc4)OC[C@]32C)[C@@H]1/C=C/C1=CCOC1=O` (stereo not given in full) was tested, and the growth was 47.3% (inactive). For `O=C(Cn1cncn1)Nc1ccc(-c2nc3ccccc3s2)cc1`, the growth was -29.7% (active). With `Cc1ccc(C(=O)c2oc3ccc4c(C)cc(=O)oc4c3c2C)cc1` the growth was 16% (inactive). With `O=[N+]([O-])c1ccc(S(=O)(=O)OCCCCOS(=O)(=O)c2ccc([N+](=O)[O-])cc2)cc1` the growth was 92.2% (inactive). For `NC(N)=Nc1cc2ccccc2c2ccccc12`, the growth was 54.4% (inactive). With `Cc1ccc2nc(SCC(=O)Nc3ccc(-c4nc5ccccc5s4)c(Cl)c3)[nH]c2c1` the growth was 101% (inactive). In the case of `Clc1ncnc2scc(C3COc4ccccc4O3)c12` (stereo not given), the growth is reported as -3.8% (active). With `COc1ccc(-c2ccc(-c3ccc(C(=N)N)c(F)c3)s2)cc1` the growth was -78.7% (active). For `N#CC(C#N)N=Nc1ccc(Cl)cc1`, the growth was -17.6% (active).
